HEK293 tox: cytotoxic compounds in HEK 293 cells; HEK 293 viability, ATP luminescence (CellTiter-Glo), 48-72 h; Potency, µM (highest dose often 115 µM), for the others: at the highest dose activity change, negative = cytotoxicity, hits mostly inhibitors; 6.6% of 94,000 active; further: on the % scale 0 is the no-effect control and ±100 the full control effect; nearly all actives have a fitted effect of over 60% in size
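Viability of HEK 293 cells, plated at 250 cells/well, was judged by cellular ATP after compound treatment for 48 or 72 hr. Luminescence was imaged 10 min after CellTiter-Glo addition at room temperature.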
NPR1 antag: antagonists of human natriuretic peptide receptor Npr1; HEK293 hNpr1 GloSensor cGMP, ANP-stimulated luminescence; P16066; Potency, µM (titrated, usually from 46.3 µM), for the others: at the top dose activity change, negative = inhibition, most hits filed as inhibitors; 1.6% of 76,000 active; AID 1347048; calls by dose curve; further: on the % scale 0 is the no-effect control and ±100 the full control effect; nearly all actives have a fitted effect of over 60% in size
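Compound pre-incubated 30 min at room temperature on GloSensor-loaded HEK293 cells stably carrying hNpr1 and the pGS-40F cGMP biosensor. Stimulation uses hNppA at 0.1 nM final; luminescence is taken at baseline and 20 min post-agonist.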
SNCA viab count: counter-screen for SNCA expression inhibitors: cell viability | AID 1671193 | Potency, µM (top dose mostly 57.1 µM), without a hit: top-dose activity change, negative = cytotoxicity, hits mostly cytotoxic | 0.12% of 150,000 active | HEK-293-SNCA-luc viability, GF-AFC fluorescence, 24 h;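 further: 0% = DMSO-treated cells and -100% = medium-only wells without cells; nearly all actives have a fitted effect of over 30% in size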
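Cytotoxicity counterscreen: after 24 h compound treatment of genome-edited SNCA-luciferase HEK-293 cells, live-cell protease substrate GF-AFC read by fluorescence after 30 min; activity scaled between DMSO (0%) and medium-only (-100%), curves Hill-fitted.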
3T3 cytotox: NIH 3T3 cell cytotoxicity. Potency, µM (doses to about 96.7 µM), inactives show at the top dose activity change, negative = cytotoxicity, actives largely listed as inhibitors. NIH 3T3 viability, CellTiter-Glo ATP luminescence, 48-72 h. 4.3% of 94,000 active; further: on the % scale 0 is the no-effect control and ±100 the full control effect; nearly all actives have a fitted effect of over 55% in size
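Cytotoxicity was measured by CellTiter-Glo ATP luminescence after 48 or 72 h compound exposure at 37 °C. Mouse NIH 3T3 fibroblasts were seeded at 400 cells/well and dosed by 23 nL pin transfer.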
SNCA expr inhib: reduces expression of the alpha-synuclein gene; Potency, µM (titrated, usually from 57.2 µM), inactives show at the top dose activity change, negative = inhibition, most hits filed as inhibitors; 0.17% of 140,000 active; HEK-293 SNCA-luciferase knock-in, luminescence, 24 h;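 further: plate controls were DMSO cells for no effect and cell-free wells for full effect; nearly all actives have a fitted effect of over 45% in size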
FLuc inh: Photinus pyralis luciferase inhibition. purified P. pyralis luciferase, luminescence, biochemical. Potency, µM (titrated, usually from 115 µM), actives largely listed as inhibitors. 2.5% of 76,000 active. AID 1347043; further: on the % scale 0 is the no-effect control and ±100 the full control effect; nearly all actives have a fitted effect of over 65% in size
Target sequence (P08659 whole entry, looked up): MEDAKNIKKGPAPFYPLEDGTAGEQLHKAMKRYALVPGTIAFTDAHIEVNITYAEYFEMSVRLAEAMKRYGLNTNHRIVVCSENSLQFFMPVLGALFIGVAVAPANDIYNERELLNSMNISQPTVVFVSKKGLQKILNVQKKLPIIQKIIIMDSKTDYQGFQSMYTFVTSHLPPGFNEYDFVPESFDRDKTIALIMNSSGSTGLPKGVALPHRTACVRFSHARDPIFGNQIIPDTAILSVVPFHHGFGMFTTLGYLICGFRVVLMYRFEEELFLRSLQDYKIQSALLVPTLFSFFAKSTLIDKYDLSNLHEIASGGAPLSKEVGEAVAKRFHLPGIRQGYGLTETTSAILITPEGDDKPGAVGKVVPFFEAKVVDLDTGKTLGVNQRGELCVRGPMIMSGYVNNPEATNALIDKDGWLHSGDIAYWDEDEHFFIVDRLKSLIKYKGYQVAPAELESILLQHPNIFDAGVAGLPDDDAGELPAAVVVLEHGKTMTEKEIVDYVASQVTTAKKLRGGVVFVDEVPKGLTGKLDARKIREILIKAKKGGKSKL
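Luminescence read by CCD imaging after purified firefly luciferase (10nM final) was added to substrate buffer holding 10uM D-luciferin and 10uM ATP, pH 7.5, pre-dosed with compound.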
Npr1 antag conf: hNpr1 antagonism, confirmation assay; shares compounds with NPR1 antag; HEK293 hNpr1 cGMP GloSensor luminescence, ANP-stimulated; Potency, µM (highest dose often 57.6 µM), for inactives: top-dose activity change, negative = inhibition, actives largely listed as inhibitors; 76% of 1,400 active; calls by dose curve; further: nearly all actives have a fitted effect of over 70% in size
NPR2 antag: selectivity test of Npr1 antagonists against human Npr2. shares compounds with NPR1 antag. HEK293 hNpr2 GloSensor cGMP luminescence, CNP-stimulated. Potency, µM (highest dose often 57.6 µM), inactives show at the top dose activity change, negative = inhibition, actives largely listed as inhibitors. 67% of 1,400 active; calls by dose curve; further: nearly all actives have a fitted effect of over 70% in size
FLuc counter: FLuc enzyme inhibition, Npr1 counter-screen; shares compounds with NPR1 antag; purified FLuc enzyme, luminescence, Km substrate; Potency, µM (highest dose often 57.6 µM), inactives show at the top dose activity change, negative = inhibition, most hits filed as inhibitors; 0.7% of 1,400 active; AID 1347047; further: 0% is about no effect
GloSensor ctrl: reduces cGMP signal in GloSensor control cells | shares compounds with NPR1 antag | HEK293 GloSensor cGMP, SNP-stimulated, luminescence | Potency, µM (doses to about 57.6 µM), for the others: at the top dose activity change, negative = inhibition, usual class: inhibitors | 69% of 1,400 active | AID 1347051; calls by dose curve; further: on the % scale 0 is the no-effect control and ±100 the full control effect; nearly all actives have a fitted effect of over 70% in size
An asterisk follows results filed as active; [ ] = dose if it differs, or a comment. A selection: hits, their analogues and other compounds. The true share with any hit is near 7.4%. Unless noted, the call rests on the fitted dose curve; in most records, active means well fitted curve in the direction sought with a large enough effect; inconclusive means small, poorly fitted or top-dose-only effect, or another doubt; inactive means no such curve, though single readings can be large; an effect the other way counts as inactive or inconclusive. Potency means the concentration at half of the fitted maximal effect.

For O=C(c1ccc2nc[nH]c2c1)N1CCC(CO)(CCCc2ccccc2)CC1 the results were HEK293 tox 25.1µM*, NPR1 antag 11.2µM*, SNCA viab count -3.7%, 3T3 cytotox -22.8%, SNCA expr inhib -10.0%, FLuc inh inactive, Npr1 antag conf 24.3µM*, NPR2 antag 24.3µM*, FLuc counter 6.2% and GloSensor ctrl 21.7µM*.
For CCC(=O)N1CCc2sc(C(=O)N3CCN(c4cccc(Cl)c4)CC3)cc2C1 the results were HEK293 tox inconclusive, NPR1 antag 10µM*, SNCA viab count -15.6%, 3T3 cytotox inconclusive, SNCA expr inhib -11.3%, FLuc inh inactive, Npr1 antag conf 19.3µM*, NPR2 antag 19.3µM*, FLuc counter 4.9% and GloSensor ctrl 17.2µM*.
`CC(=O)Nc1ccc(S(=O)(=O)N[C@H]2CO[C@H]3[C@@H]2OC[C@@H]3Nc2nccc(-c3cccc(F)c3)n2)cc1` gave HEK293 tox 15.8µM*, NPR1 antag 11.2µM*, SNCA viab count -13.5%, 3T3 cytotox inconclusive, SNCA expr inhib inconclusive, FLuc inh inactive, Npr1 antag conf 13.7µM*, NPR2 antag 17.2µM*, FLuc counter 0.8% and GloSensor ctrl 12.2µM*.
`Cc1ccc(NC(=O)c2nc3sccn3c2-c2ccc(C(F)(F)F)cc2)cc1` gave HEK293 tox inconclusive, SNCA viab count 4.4%, 3T3 cytotox inconclusive and SNCA expr inhib 1.5%.
`CC1=C[C@@H](CNC(=O)c2cnccn2)[C@H](C(C)C)C[C@H]1Cc1nc2ccccc2n1C` gave HEK293 tox inconclusive, NPR1 antag inconclusive, SNCA viab count inconclusive, 3T3 cytotox inconclusive, SNCA expr inhib -28.8%[87.6 µM] and FLuc inh inactive.
For COc1cccc(Nc2ccc3c(n2)C(C)(C(=O)NCc2ccco2)CN(C)C3)c1 (stereo not given) the results were HEK293 tox inconclusive, NPR1 antag -14.7%[70.6 µM], SNCA viab count -9.0%[87.6 µM], 3T3 cytotox inconclusive, SNCA expr inhib 6.2%[87.6 µM] and FLuc inh inactive.
`Cc1noc(C)c1[S+](=O)([O-])N1CCCC(c2nn(-c3ccccn3)c(=O)[nH]2)C1` (stereo not given) gave HEK293 tox 3.3%, SNCA viab count -9.8%, 3T3 cytotox -13.1% and SNCA expr inhib -11.9%.
For Cc1cc(C)cc(-c2ccc(CN3CCCC3C(=O)Nc3ccccc3Cl)cc2)c1 (stereo not given) the results were HEK293 tox -15.0%, SNCA viab count 12.1%, 3T3 cytotox -18.4% and SNCA expr inhib 16.4%.
Screening Cc1cc(F)ccc1NC(=O)c1cc2n(n1)CC(c1ccc(Br)cc1)OC2 (stereo not given) returned HEK293 tox 79.4µM*, NPR1 antag inconclusive, SNCA viab count 9.5%, 3T3 cytotox -29.4%, SNCA expr inhib 0.5%, FLuc inh inactive, Npr1 antag conf inconclusive, NPR2 antag inconclusive, FLuc counter 1.1% and GloSensor ctrl inconclusive.
O=C(NC1CCCCC1)c1nc2sccn2c1-c1cccc(C(F)(F)F)c1 was read as HEK293 tox inconclusive, SNCA viab count 3.6%, 3T3 cytotox -16.7% and SNCA expr inhib inconclusive.
For c1ccc2c(c1)CCN2c1nccnc1OC1CCNC1 (stereo not given) the results were HEK293 tox -35.3%, NPR1 antag -11.9%, SNCA viab count 10.8%, 3T3 cytotox -12.6%, SNCA expr inhib 4.5% and FLuc inh inactive.
O=C(c1ccncc1)N1CCCN(c2ccc3nnc(-c4ccccc4)n3n2)CC1 was read as HEK293 tox -11.7% and 3T3 cytotox -27.1%.
CC(=O)Nc1ccc(NC(=O)c2cc3c(n2C)CCN(Cc2ccccc2)C3)cc1 was read as HEK293 tox -13.5%, NPR1 antag 0.7%, SNCA viab count 9.2%, 3T3 cytotox -22.7%, SNCA expr inhib 32.6% and FLuc inh inactive.
`O=C(c1ccccc1)N1CCNc2cnc(Nc3cccc(F)c3)nc2C1` gave HEK293 tox inconclusive, NPR1 antag 12.6µM*, SNCA viab count -10.2%[87.6 µM], 3T3 cytotox inconclusive, SNCA expr inhib -22.3%[87.6 µM], FLuc inh inactive, Npr1 antag conf 12.5µM*, NPR2 antag 17.7µM*, FLuc counter -14.7%[86.2 µM] and GloSensor ctrl 15.7µM*.
`COc1cc(F)cc(-c2cnc3[nH]cc(CC(=O)NCc4cccnc4)c3c2)c1` gave HEK293 tox inconclusive, NPR1 antag 28.2µM*, SNCA viab count 2.5%[87.6 µM], 3T3 cytotox inconclusive, SNCA expr inhib -1.5%[87.6 µM], FLuc inh inactive, Npr1 antag conf 31.4µM*, NPR2 antag 31.4µM*, FLuc counter inconclusive and GloSensor ctrl 31.4µM*.
Screening Cc1ccc(C(=O)N[C@H]2CO[C@H]3[C@@H]2OC[C@@H]3Nc2nccc(-c3ccc(-c4ccccc4)cc3)n2)cc1 returned HEK293 tox 12.6µM*, NPR1 antag inconclusive, SNCA viab count -7.9%, 3T3 cytotox -26.9%, SNCA expr inhib inconclusive, FLuc inh inactive, Npr1 antag conf inconclusive, NPR2 antag -24.5%, FLuc counter -13.6% and GloSensor ctrl -26.9%.
Cc1nn2c(c1-c1ccccc1-c1ccccc1)N(Cc1ccccc1)CCC2 was read as HEK293 tox inconclusive, NPR1 antag 14.1µM*, SNCA viab count inconclusive, 3T3 cytotox 12.6µM*, SNCA expr inhib inconclusive, FLuc inh inactive, Npr1 antag conf 6.27µM*, NPR2 antag 8.86µM*, FLuc counter -7.7%[86.2 µM] and GloSensor ctrl 3.96µM*.
